Source: the supplement of paper PMC3842684

Assays:
[1] = tested on: P. falciparum NF54-pfs16-GFP early (I-III) stage gametocytes; experiment: relative % inhibition of viable gametocyte number; higher = more gametocytocidal; conditions: stage: early (I-III) gametocyte, incubation 72 h
Procedure, shortened: (§1)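 Viable gametocytes were counted by confocal imaging as elongated GFP objects carrying MitoTracker Red signal above a cut-off, after 72 h of compound exposure (5 or 0.5 µM) at 37°C in 5% CO2 and 5% O2 and overnight staining. The NF54 pfs16-GFP gametocytes had been magnet-isolated at early (I/IIa, day 2) or late (day 8) stage and plated at 10% parasitaemia, 0.1% haematocrit in 384-well poly-D-lysine imaging plates. Relative inhibition was normalised to vehicle and positive-control wells within each plate.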

[2] = tested on: P. falciparum NF54-pfs16-GFP late (IV-V) stage gametocytes; experiment: as above; conditions: stage: late (IV-V) gametocyte, incubation 72 h
Procedure, shortened: as §1

Compound | relative % inhibition ([1]; 0.5 µM) [%] | relative % inhibition ([1]; 5 µM) [%] | relative % inhibition ([2]; 0.5 µM) [%] | relative % inhibition ([2]; 5 µM) [%]
COc1ccc2nc(C)cc(Nc3ccccc3O)c2c1 | 6.33 | 20.9 | -7.14 | 18.4
CC(O)(c1ccc(Cl)cc1)C(CN1CCCCC1)c1ccccc1 (configuration not stated) | 20 | 59.1 | 14 | 22.3
CC(C)(C)c1ccc(C2CC3=Nc4ccccc4N(C(=O)c4ccccc4Cl)C(c4ccc(F)cc4)C3=C(O)C2)cc1 (configuration not stated) | 20 | 80.4 | 60.8 | 89.9
COCCNCC(O)Cn1c2ccc(Cl)cc2c2cc(Cl)ccc21 (configuration not stated) | 5.62 | 62.7 | 52.3 | 96.1
CCCCCCn1c(=N)n(CC(O)COc2cccc(C)c2)c2ccccc21 (configuration not stated) | 23 | 52 | -12.2 | 103
CCOc1ccc(-c2nonc2NC(=O)c2cccc(C)c2)cc1OCC | 31.4 | 94.4 | 27.6 | 18.4
CN(C)c1ccc(C=Cc2nc(=O)c3ccccc3o2)cc1 | -10.1 | -23 | 27.4 | 88.2
COc1ccccc1CNC(=O)CCn1c(=O)[nH]c2ccsc2c1=O | 16.9 | 2.5 | -0.5 | 0
CN1c2ccccc2N(C)C1c1ccc2c(c1)OCO2 | 0.225 | -13.6 | 28.6 | -1.98
CCCCOc1ccc(C(=O)Nc2cc(C)on2)cc1 | 3 | 12.9 | -7.15 | 17.4
COc1cccc(O)c1CN1CCC2(CCCN(Cc3ccc(F)cc3)C2)C1 (configuration not stated) | 11.3 | 80.5 | 17.2 | 98.8
CCOc1ccccc1CNC(=O)C1c2ccccc2C(=O)N(CC(C)C)C1c1cccs1 (configuration not stated) | 6.2 | 54.1 | -4.49 | -12.6
Oc1c2c(nc3ccccc13)CCCC2 | 9.29 | -7.51 | 26.9 | 90.8
